A selection: hits, their analogues and other compounds. The true share with any hit is near 3.5%.
MITF primary: MITF inhibitors, primary screen, biochemical, AlphaScreen, human. Microphthalmia-associated transcription factor (Homo sapiens), O75030. 650,000 tested, 0.91% active. inhibition, % at 2.6 µM. AlphaScreen MITF homodimerization, bead proximity signal. AID 1259374, 2018; in the data active = inhibition above about 50%;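 also: 0% = vehicle wells with protein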
Target sequence (O75030 whole entry, looked up): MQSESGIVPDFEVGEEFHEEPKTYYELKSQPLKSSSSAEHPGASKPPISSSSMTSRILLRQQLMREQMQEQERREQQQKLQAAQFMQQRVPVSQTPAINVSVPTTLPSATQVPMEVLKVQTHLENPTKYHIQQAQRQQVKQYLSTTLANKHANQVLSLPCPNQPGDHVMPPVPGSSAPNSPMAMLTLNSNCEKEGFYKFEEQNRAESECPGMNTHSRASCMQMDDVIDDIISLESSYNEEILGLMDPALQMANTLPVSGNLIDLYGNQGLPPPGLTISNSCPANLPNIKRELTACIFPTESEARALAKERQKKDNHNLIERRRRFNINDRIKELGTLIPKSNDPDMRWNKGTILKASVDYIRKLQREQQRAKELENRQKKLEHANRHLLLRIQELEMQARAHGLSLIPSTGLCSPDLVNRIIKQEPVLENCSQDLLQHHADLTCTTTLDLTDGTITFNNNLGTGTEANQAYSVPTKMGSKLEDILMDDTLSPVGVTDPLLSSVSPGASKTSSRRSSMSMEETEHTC
GPR151 activ: activators of human GPR151, primary screen, cell-based, PathHunter beta-arrestin, luminescence | G-protein coupled receptor 151 (Homo sapiens), Q8TDV0 | PathHunter beta-arrestin GPR151 cells | activation, % at 11.2 µM | 650,000 tested, 1% active | AID 1508602, 2020; in the data active = activation above about 4.9%;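 also: 0% = median of compound wells and 100% = cells with positive control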
FBW7 act: FBW7 E3 ligase activators, primary screen, biochemical, AlphaScreen, human. 650,000 tested, 0.13% active. AlphaScreen FBW7–phospho-cyclin E peptide binding, activator screen. normalized activity (activation), % at 26.1 µM; in the data active = normalized activity above about 1.9%;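 also: purified mutant Fbw7 with reduced substrate affinity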
TEAD-YAP inh: TEAD-YAP interaction inhibition, primary screen, TEAD-YAP interaction inhibitor project, luminescence, HEK-TIYL cells. TEAD-Gal4/YAP UAS-luciferase luminescence. inhibition, % at 9.12 µM. 640,000 tested, 1.4% active. AID 1259422, 2018; in the data active = inhibition above about 32%;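 also: 0% = median of test compound wells and 100% = reference inhibitor wells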
MITF confirm: MITF inhibitors, retest of hits, confirmation, biochemical, AlphaScreen, triplicate. shares compounds with MITF primary. AlphaScreen MITF homodimerization, biotin/His-MITF beads. inhibition, % at 2.6 µM. 4,700 tested, 16% active. AID 1259372, 2018;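 active = inhibition above a cutoff derived from the DMSO control wells, cut at about 28% in these data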;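 also: 0% = MITF dimer wells with DMSO only; inhibitors lower the bead chemiluminescence by keeping MITF from dimerizing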
AlphaScreen DR: AlphaScreen optical interference compounds, dose response, counter-screen, biochemical, HTS | shares compounds with MITF primary | AlphaScreen optical interference counterscreen, cell-free | IC50, µM | 480 tested, 6% active | AID 1259373, 2018; call rule not given here
AS interf ctr: AlphaScreen optical interference compounds, counter-screen for MITF inhibitor project, biochemical, triplicate; shares compounds with MITF primary; LysRS AlphaScreen counterscreen, signal interference; inhibition, % at 2.6 µM; 4,700 tested, 7.6% active;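 active = inhibition above a cutoff derived from the DMSO control wells, cut at about 30% in these data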
Active calls of the source: *.

c1ccc(-n2cnc3c(NCCN4CCOCC4)nc(NCCN4CCOCC4)nc32)cc1 was read as MITF primary 7, GPR151 activ -1, FBW7 act 0 and TEAD-YAP inh 6.
COc1ccc2nc(CN3CCN(C(=O)C4(c5ccccc5)CCOCC4)CC3)[nH]c2c1 was read as MITF primary 15, GPR151 activ 1, FBW7 act 0 and TEAD-YAP inh 2.
Screening Cc1ccc2[nH]c(C)c(CCNC(=O)c3cccc([N+](=O)[O-])c3)c2c1 returned MITF primary 74*, GPR151 activ 0, FBW7 act 0, TEAD-YAP inh 14, MITF confirm 8 and AS interf ctr 17.
O=C(/C=C/c1ccc2c(c1)OCO2)CC1(O)C(=O)N(Cc2ccccc2)c2ccccc21 (stereo unspecified) was read as MITF primary 68*, GPR151 activ 0, FBW7 act 0, TEAD-YAP inh 16, MITF confirm 6 and AS interf ctr 14.
O=C(NCCc1ccccc1)c1ccc(CNc2c(N3CCCC3)c(=O)c2=O)cc1 was read as MITF primary -1, GPR151 activ 0, FBW7 act 0 and TEAD-YAP inh -1.
CC(C)(C)c1ccc(/C=C/C(=O)N2CCC(C(N)=O)CC2)cc1 was read as MITF primary 65*, GPR151 activ 1, FBW7 act 0, TEAD-YAP inh -13, MITF confirm -6 and AS interf ctr -10.
`COc1ccc([N+](=O)[O-])cc1C1NN=C(c2ccccc2)S1` (stereo unspecified) gave MITF primary 3, GPR151 activ 4, FBW7 act 0 and TEAD-YAP inh -30.
For Cc1ccc(C(C)C)cc1OCCn1cncn1 the results were MITF primary 66*, GPR151 activ 1, FBW7 act 0, TEAD-YAP inh -8, MITF confirm 10 and AS interf ctr 17.
`Cc1ccc(-n2ncc(C#N)c2/N=C/N2CCN(C)CC2)cc1` gave MITF primary 56*, GPR151 activ 2, FBW7 act 0, TEAD-YAP inh -5, MITF confirm 2 and AS interf ctr 12.
CC(=O)Nc1ccc(S(=O)(=O)Nc2ccc(S(=O)(=O)N3CCc4ccccc43)cc2)cc1 was read as MITF primary 9, GPR151 activ 0, FBW7 act 0 and TEAD-YAP inh 17.
For COc1cc(NC(=O)c2ccc3nc(-c4ccccc4)sc3c2)cc(OC)c1OC the results were MITF primary 68*, GPR151 activ 2, FBW7 act 0, TEAD-YAP inh -1, MITF confirm 6 and AS interf ctr 5.
Cc1ccc(OCCN2CCCCC2)c([N+](=O)[O-])c1 was read as MITF primary 64*, GPR151 activ 2, FBW7 act 0, TEAD-YAP inh -7, MITF confirm 19 and AS interf ctr 14.
For N[C@H]1CCC[C@H](C(=O)Nc2cccc3c(=O)[nH]cnc23)C1 the results were MITF primary 54*, GPR151 activ 0, FBW7 act 0, TEAD-YAP inh 3, MITF confirm 26 and AS interf ctr 11.
Screening CCc1ccc(CN2CCN(Cc3ccco3)CC2)cc1 returned MITF primary 71*, GPR151 activ 1, FBW7 act 0, TEAD-YAP inh -5, MITF confirm 12 and AS interf ctr 21.
COc1ccc(Cl)cc1N1CC(O)=C(c2nc3ccccc3[nH]2)C1=N was read as MITF primary 9, GPR151 activ 1, FBW7 act 0 and TEAD-YAP inh -5.
`c1ccc(CN2CCC(Nc3nc(Nc4ccccc4)nc4c3ncn4-c3ccsc3)CC2)cc1` gave MITF primary 8, GPR151 activ -1, FBW7 act 0 and TEAD-YAP inh 8.
`O=C(C1CC1)N1CCN(c2ccc(-c3ccccn3)nn2)CC1` gave MITF primary 122*, GPR151 activ -6, FBW7 act -2, TEAD-YAP inh -15, MITF confirm 112* and AS interf ctr 101*.
For CS(=O)(=O)c1ncc(Cl)c(C(=O)Nc2sc3c(c2C#N)CCCC3)n1 the results were MITF primary -1, GPR151 activ -1, FBW7 act 0 and TEAD-YAP inh -24.
Cc1nc(NCc2ccco2)c2c(C)c(C)sc2n1 was read as MITF primary 59*, GPR151 activ -1, FBW7 act 0, TEAD-YAP inh 43*, MITF confirm 13 and AS interf ctr 29.
Screening CCOC(=O)c1[nH]c(C)c(CNc2ccccc2)c1C returned MITF primary 60*, GPR151 activ -1, FBW7 act 0, TEAD-YAP inh 2, MITF confirm 27 and AS interf ctr 12.
Screening OCCC1CN(Cc2cccn2-c2cccnc2)CCN1Cc1cccs1 (stereo unspecified) returned MITF primary -2, GPR151 activ 3, FBW7 act 0 and TEAD-YAP inh 7.
Screening O=C(CSCC(=O)Nc1ccc2c3c(cccc13)CC2)NCCc1ccccc1 returned MITF primary 1, GPR151 activ -2, FBW7 act 0 and TEAD-YAP inh -12.
Screening Cc1cc(C(C)(C)C)ccc1OCCOCCN1CCOCC1 returned MITF primary 73*, GPR151 activ 1, FBW7 act 0, TEAD-YAP inh 3, MITF confirm -12 and AS interf ctr 11.
`O=C(Nc1c[nH]c2c(Cl)cccc2c1=O)N1CCn2cnnc2C1` gave MITF primary 9, GPR151 activ 0, FBW7 act 0 and TEAD-YAP inh 5.
`COc1cc(CNCc2ccncc2)cc(OC)c1OC` gave MITF primary 58*, GPR151 activ -1, FBW7 act 0, TEAD-YAP inh -1, MITF confirm -1 and AS interf ctr -5.
Screening CC(C)=CCN1CCc2nnc(CNC(=O)c3ccccn3)n2CC1 returned MITF primary 3, GPR151 activ 0, FBW7 act 0 and TEAD-YAP inh 0.
For Cc1ccc(S(=O)(=O)Cn2nnnc2CN2CCOCC2)cc1 the results were MITF primary 64*, GPR151 activ -1, FBW7 act 0, TEAD-YAP inh -6, MITF confirm 10 and AS interf ctr 10.
For O=C(NCCc1nnc2n1CCN(Cc1cccc3ccccc13)CC2)C1CCCO1 (stereo unspecified) the results were MITF primary -18, GPR151 activ 2, FBW7 act 0 and TEAD-YAP inh -5.
